From article PMC4552634, “A New Set of Chemical Starting Points with Plasmodium falciparum Transmission-Blocking Potential for Antimalarial Drug Discovery” (PLoS ONE, 2015)
Out of some 13,000 compounds screened, about 3,200 (25%) showed an effect of 50% or more. The list shows a part of the results.

Each compound was assayed on P. falciparum stage V gametocytes. Conditions: 48 h, 5 µM; inhibitor.
Design: BacTiter-Glo ATP luminescence viability of purified stage V gametocytes in 384-well plates, per cent inhibition versus DMSO

SMILES | % Inhibition
O=C(Nc1ccccc1Oc1ccccc1)NC1CCN(c2ccnc3cc(Cl)ccc23)C1 (stereo not drawn) [TCMDC-133401] | -4.379%
COc1ccc(-c2cnc(N)nc2N)cc1Cl [TCMDC-137297] | -3.357%
CCOc1ccc(-c2nonc2NC(=O)c2cccc(Cl)c2)cc1OCC [TCMDC-125200] | 91.59%
CN(C)C(CNC(=O)c1cc(-c2ccncc2)c(-c2cc3ccccc3[nH]2)o1)c1ccccc1 (stereo not shown) [TCMDC-135864] | 29.45%
Cc1cc2[nH]c(-c3ccc(C(=O)NCCCN4CCN(c5cccc(Cl)c5)CC4)cc3F)nc2cc1Cl [TCMDC-140029] | -4.793%
Cc1ccn2cc(-c3ccc(NC(=O)c4ccc(Br)o4)cc3)nc2c1 [TCMDC-124517] | 106.8%
COc1cccc(O)c1CN1CCC2(CCCN(Cc3ccc(F)cc3)C2)C1 (stereo not drawn) [TCMDC-124635] | -20.8%
c1csc(-c2nc(N3CCCCC3)ncc2-c2ccsc2)n1 [TCMDC-125370] | 9.865%
CC(C)C(C(=O)n1ncc2c3c(N)nc(N)nc3ccc21)C(C)C [TCMDC-137333] | -35.38%
O=C(/C=C/c1ccc(Cl)c(Cl)c1)NCCCCCN1CCCC(C(=O)Nc2ccc(F)c(Cl)c2)C1 (stereo not drawn) [TCMDC-136114] | -6.866%
COc1cc(NC(=O)c2nn(CCCN3CCC4(CC3)C(=O)NCN4c3ccccc3)cc2-c2ccc(Cl)c(Cl)c2)cc(OC)c1OC [TCMDC-141726] | -40.66%
c1ccc(CN2CCC(NCc3ccccc3-c3ccc(CNCc4ccc5c(c4)OCO5)cc3)CC2)cc1 [TCMDC-140475] | 90.32%
CCCN(CCC)C(=O)c1cc(-c2cccc(C)c2)nc2ccccc12 [TCMDC-124452] | -15.82%
COc1ccc(Nc2nc(NCc3ccco3)c3ccccc3n2)cc1.Cl [TCMDC-124562] | 32.58%
O=C(Nc1cccc(-c2ccc(NCCCN3CCCC3)nc2)c1)c1ccccc1 [TCMDC-134145] | 39.43%
COC(=O)CNC(c1ccccc1)c1cc(Br)ccc1NC(=O)c1ccccc1Br (stereo not drawn) [TCMDC-124194] | 56.77%
CC(C)c1ccc(NC(=O)Nc2ccc(Cn3ncc(N4CCCNCC4)c(Cl)c3=O)cc2)cc1 [TCMDC-133325] | -40.87%
COC(=O)c1c(C#N)c(OC)cc(O)c1CSC[C@H](Nc1nc(-c2ccc([N+](=O)[O-])cc2)cs1)C(=O)NCCN1CCCCC1 [TCMDC-138651] | -15.18%
Cc1cc(OCCCN2CCCC2)ccc1NC(=O)COc1ccc(Cl)cc1C(=O)c1cc(C#N)cc(C(F)(F)F)c1 [TCMDC-138904] | 58.86%
CN(Cc1ccc(-c2ccc(C(F)(F)F)cc2)cc1)C(=O)Cn1c(CCc2cccc(F)c2F)cc(=O)c2ccc(OCCCN3CCCCC3)cc21 [TCMDC-141377] | 112.1%
O=C(Cn1c(CCc2cccc(F)c2F)nc(=O)c2ccccc21)N(CCCN1CCCC1)Cc1ccc(-c2ccc(C(F)(F)F)cc2)cc1 [TCMDC-141055] | 113.5%
C/C=C1\CN2CC[C@H]1C[C@@H]2[C@@H](O)c1ccnc2ccc(O)cc12 [TCMDC-138273] | 7.487%
CCOC(=O)CNC(=O)N1CCN(C(=O)NCC(=O)OCC)CC1 [TCMDC-138998] | -3.887%
COc1nc2c(CCN3CC[C@H](NCc4ccc5c(c4)NC(=O)CO5)[C@H](O)C3)c(Cl)cnc2cc1F [TCMDC-135805] | -8.55%

SMILES | % Inhibition
COCCOC(=O)C(=O)c1c(-c2ccccc2)c(-c2ccc(OC)c(OC)c2)c2c3cc(OC)c(OC)cc3ccn12 [TCMDC-125087] | 52.27%
c1cncc(Oc2ccc(Nc3ccnc4cc(-c5cccc(CN6CCOCC6)c5)ccc34)cc2)c1 [TCMDC-138490] | -4.813%
O=c1ccc2ccc(F)cc2n1CCN1CCC(NCc2ccc(-c3ccccn3)s2)CC1 [TCMDC-135133] | 2.874%
N=C(N)c1ccc(NC(=O)c2cc(Sc3ccc(O)c(C(=O)Nc4ccc(C(=N)N)cc4)c3)ccc2O)cc1 [TCMDC-136287] | -39.81%
COc1ccc2nccc([C@@H](O)CN3CCC(NCc4cc5ccccc5[nH]c4=O)CC3)c2c1 [TCMDC-140759] | 15.99%
COc1ccc(S(=O)(=O)N2CCOCC2)cc1NC(=O)c1cc2ccccc2o1 [TCMDC-124328] | -2.829%
CN1CCN(CCCNCc2cccc(-c3ccc(CNCCc4ccccc4)cc3)c2)CC1 [TCMDC-140643] | 103.5%
COc1ccc2nccc([C@@H](O)CN3CCC(NCc4cc5cccc(OCc6ccccc6)c5[nH]4)CC3)c2c1 [TCMDC-141117] | 10.73%
CCCOc1ccc(C(=O)Nc2nonc2-c2ccc(OC)c(OC)c2)cc1 [TCMDC-125471] | 84.04%
COc1cc2nc(N3CCC(CNC(=O)c4ccc(-c5ccc(C(=O)N(C)C)cc5C)cc4)CC3)nc(N3CCN(C)CC3)c2cc1OC [TCMDC-138724] | 15.4%
C=CCn1cc(C2CCN(CCCCNC(=O)c3sc(-c4ccc(C(F)(F)F)cc4)nc3CO)CC2)c2cc(OC)ccc21 [TCMDC-138828] | 92.56%
Cc1[nH]c(C)c(-c2ccc(-c3ccc(OCC(F)(F)F)cc3)nc2)c(=O)c1Cl [TCMDC-132306] | 43.23%
Cc1cc(-c2ccc(NC(=O)N3CCc4cc(Br)c(N5CCN(C)CC5)cc43)cc2)cc(C)n1 [TCMDC-139279] | 26.15%
N#Cc1cc([N+](=O)[O-])ccc1-n1nc(-c2cccc(Cl)c2)n(Cc2ccco2)c1=S [TCMDC-134717] | 102.9%
CCCNCc1ccc(-c2ccc(CN(C(=O)c3nn(-c4ccccc4)nc3C)C3CCOCC3)cc2)nc1 [TCMDC-141547] | 9.201%
NC(N)=NC(=O)Nc1cc(F)c(Cl)c(Cl)c1 [TCMDC-137462] | 6.486%
CC(C)CN1CCC(N(C)c2cc(NC(=O)c3cccc(F)c3)ccn2)CC1 [TCMDC-135022] | -32.51%
COc1ccc(C(C(=O)NC2CCN(C[C@H](O)c3ccnc4ccc(OC)cc34)CC2)N2CCN(c3ccc(Cl)c(Cl)c3)CC2)cc1 (stereo partly drawn) [TCMDC-141101] | 14.7%
O=S(=O)(NCCN1CCCC1)c1ccc(-c2ccc(CNCc3ccccc3)cc2)s1 [TCMDC-132233] | 71.01%
CC1CN(Cc2cccc(-c3ccc(-c4nc5ccccc5[nH]4)cc3)c2)CC(C)O1.O=C(O)C(F)(F)F (stereo not drawn) [TCMDC-133816] | -91.64%
C=CCNC(=O)CCCN=C(N)N [TCMDC-131668] | 6.787%
O=C(c1ccc(-c2cnc3[nH]cc(-c4ccc(C(=O)N5CCOCC5)cc4)c3c2)cc1)N1CCOCC1 [TCMDC-132781] | -2.017%
Cc1cc2nc(NC3=NC4(c5ccccn5)N=C(Nc5nc6cc(C)c(C)cc6[nH]5)NC4(c4ccccn4)N3)[nH]c2cc1C (stereo not shown) [TCMDC-139105] | -75.39%
CCCCCCCCc1c(C)[nH]c(C)c(I)c1=O [TCMDC-137430] | 48.86%

SMILES | % Inhibition
CN1CCCN(Cc2ccc(-c3ccc(NC(=O)c4cccc(C#N)c4)cc3)cc2)CC1 [TCMDC-132594] | -1.455%
COc1cc(Cc2c(C)nc3nc(N)nc(N)c3c2C)c(Br)c(OC)c1OC [TCMDC-137644] | 1.652%
O=C(Nc1ccc(CN2CCN(S(=O)(=O)c3cccc(Cl)c3)CC2)cc1)c1cccs1 [TCMDC-136319] | 27.89%
O=C(NCCc1ccc(Cl)c(Cl)c1)C1CCCN(C(=O)c2ccc(O)c(-c3ccc(Cl)c(Cl)c3)c2)C1 (stereo not shown) [TCMDC-140892] | -3.917%
CN1CCN(c2nsc3ccc(-c4ccc(NC(=O)Nc5ccccc5)cc4)cc23)CC1 [TCMDC-133437] | 50.88%
Cc1cc(-c2ccc3occ(CCN)c3c2)cnc1N [TCMDC-138139] | 54.74%
C=C(C)COc1ccc(-c2n[nH]c(C(F)(F)F)c2-c2ccccc2OC)c(O)c1 [TCMDC-124477] | 8.317%
Cc1cc(CNCCCCCCCNCc2cccc([N+](=O)[O-])c2)ccc1O [TCMDC-140416] | 12.73%
Oc1ccc(Cl)c2c1C(c1ccccc1)=NCC2 [TCMDC-137522] | -9.659%
COc1cc2ccccc2c(OC)c1CCNCCCCNCCc1c(OC)cc2ccccc2c1OC [TCMDC-137842] | 116.9%
CC1(C)NC(N)=NC(=N)N1OCc1ccc2ccccc2c1CON1C(=N)N=C(N)NC1(C)C [TCMDC-131631] | -34.98%
O=C(Nc1cccc(CN2CCN(Cc3cccc(O)c3)CC2)c1)c1cc2ccccc2s1 [TCMDC-134623] | -8.756%
O=S(=O)(NCCN1CCCC1)c1ccc(-c2ccc(CNC3Cc4ccccc4C3)cc2)s1 [TCMDC-132234] | 69.5%
CCN(CC)CCCCNc1cc(-c2[nH]c(C(C)(C)C)nc2-c2ccc3cc(OC)ccc3c2)ccn1 [TCMDC-141246] | 101.1%
COc1ccc(CCn2c(=N)c(C(=O)NCc3cccnc3)cc3c(=O)n4ccccc4nc32)cc1 [TCMDC-124471] | 25.4%
O=C(N1CCN(c2cccc(C(F)(F)F)c2)CC1)C(Cl)(Cl)Cl [TCMDC-125655] | -5.728%
CC1CN(Cc2csc(Nc3ccccc3)n2)CC(C)O1 (stereo not drawn) [TCMDC-125078] | 46.05%
COc1ccc2nccc([C@@H](O)CN3CCC(NC(=O)c4[nH]c5ccccc5c4-c4ccccc4)CC3)c2c1 [TCMDC-141034] | -42.03%
Oc1ccc(OCc2ccccn2)cc1 [TCMDC-125881] | 0.9057%
CS(=O)(=O)c1cccc(-c2cnc(N)c3cc(-c4ccc(F)cc4)ccc23)c1 [TCMDC-134492] | 11.87%
O=C(Nc1cccc(CN2CCCN(CC3CCCCC3)CC2)c1)c1ccc(Cl)c(Cl)c1 [TCMDC-141818] | -34.63%
O=C(C=Cc1ccc(Cl)c(Cl)c1)NCCCCCN1CCC(CCNC(=O)C(c2ccccc2)c2ccccc2)CC1 [TCMDC-139570] | 77.62%
